Bioassay records (PubChem BioAssay)
Only some compounds are listed: those with a hit (about 8.2% of all), similar ones and a draw of the others.
SW480 rerep = inducers of DNA re-replication in SW480 colon cancer cells. SW480 DNA re-replication, Hoechst DNA content imaging, 48 h. Potency, µM (highest dose often 46.1 µM), inactives show at the top dose re-replication activation, usual class: activators. 340,000 tested, 1.8% active; note: % of control where 0% means no effect; nearly all actives have a fitted effect of over 55% in size
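DNA re-replication was detected as more nuclei of elevated Hoechst intensity after 48 hr exposure to compound (23 nL pinned per well of 250 cells).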
MCF10A rereplic = inducers of DNA re-replication in MCF 10A breast cells. MCF 10A DNA re-replication, Hoechst nuclear intensity, 48 h. Potency, µM (top dose mostly 46.1 µM), for the others: at the top dose activity, positive = re-replication, hits mostly activators. 350,000 tested, 2.9% active; note: % of control where 0% means no effect; nearly all actives have a fitted effect of over 50% in size
ELG1 repair inh = inhibitors of ELG1-dependent DNA repair in HEK293T cells | Potency, µM (titrated, usually from 46.1 µM), for inactives: at the top dose activity change, negative = inhibition, actives largely listed as inhibitors | 330,000 tested, 2.3% active | HEK293T ELG1-luciferase reporter, luminescence, 16 h; DNA damage induced by 5-fluorouridine | AID 504467; note: % is set by controls: 0 for no effect and ±100 for the full control effect; nearly all actives have a fitted effect of over 55% in size
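Overnight (16 hr) co-exposure of 2,000 cells/well to 5-fluorouridine and compound at 37 °C preceded detection. Luciferase was quantified via ONE-Glo luminescence; loss of signal denotes inhibition.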
KB-V1 MDR tox = kills drug-selected multidrug resistant KB-V1 cells. AID 1347076. 400,000 tested, 3.4% active. KB-V1 MDR cells viability, CellTiter-Glo, 72 h. Potency, µM (top dose mostly 46.1 µM), most hits filed as cytotoxic; note: % is set by controls: 0 for no effect and ±100 for the full control effect; nearly all actives have a fitted effect of over 60% in size
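KB-V1, DMEM (no phenol red) + 10% FBS; cpd pin-transferred, titration series; 72 h, 37 degrees C; CellTiter-Glo, luminescence. Data normalized, curve-fit.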
KB-3-1 tox = KB-3-1 parental cell cytotoxicity | KB-3-1 viability, CellTiter-Glo ATP luminescence, 72 h | Potency, µM (top dose mostly 46.1 µM), actives largely listed as cytotoxic | 400,000 tested, 1.4% active | AID 1347075; note: % is set by controls: 0 for no effect and ±100 for the full control effect; nearly all actives have a fitted effect of over 60% in size
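Cells are dispensed, compounds pinned in, plates held at 37 °C for 72 h, then CellTiter-Glo is added and luminescence read after 10 minutes. Cell line: parental KB-3-1 in phenol-red-free DMEM, 10% FBS.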
* = called active by the depositor; i = inactive; ? = inconclusive; . = no result given; [ ] = remark or other dose. Calls come from the whole dose curve; as a rule, active = well fitted curve in the direction sought with a large enough effect; inconclusive = small, poorly fitted or top-dose-only effect, or another doubt; inactive = no such curve, though single readings can be large; an effect the other way counts as inactive or inconclusive. Potency is the fitted concentration of half-maximal effect.

SMILES | SW480 rerep | MCF10A rereplic | ELG1 repair inh | KB-V1 MDR tox | KB-3-1 tox
COc1ccc(C2=C(C)C(=O)N(Cc3ccc(C(=O)Nc4ccc(F)cc4C)cc3)S2(=O)=O)cc1 | . | . | . | i | 4.6µM*
CC(C(=O)Nc1ccc2c(c1)OCO2)N(C)CC(=O)Nc1ccccc1Cl (stereo unspecified) | -58% | -5% | ? | i | i
Nc1nc2ccccc2n1/N=C/c1ccc2c(c1)OCO2 | 21µM* | -6% | ? | ? | i
CNC(=O)c1ccc2nc(-c3ccco3)c(-c3ccco3)nc2c1 | . | . | . | i | i
COc1ccc(OC)c2c(/C=C/c3ccc(N(C)C)cc3)ccnc12 | . | . | . | i | i
O=C(N/N=C\c1cccc(Cl)c1)c1ccc(Cn2cc(Br)c([N+](=O)[O-])n2)o1 | ? | ? | ? | 21µM* | ?
O=C(Nc1ccc(Cc2ccncc2)cc1)c1cccc([N+](=O)[O-])c1 | -1% | 10% | -3% | ? | i
CC(C)(C)c1ccc2c(c1)C(=O)c1ccccc1C2=O | -1% | -4% | ? | i | i
CCOc1ccc2c(c1)C(C)=CC(C)(C)N2S(=O)(=O)c1ccc(NC(C)=O)cc1 | ? | ? | ? | 1.3µM* | 1.6µM*
O=C(Nc1ccc(Br)cn1)c1cnn2c1NC(=C1CC1)C=C2C(F)F | . | . | . | i | ?
CCn1c(O)c(N=NC(=O)c2cccs2)c2ccccc21 | -1% | 13% | ? | 9.2µM* | ?
CCN(CC)S(=O)(=O)c1ccc(N2CCOCC2)c(NC(=O)c2ccccc2F)c1 | 10% | -3% | 0% | i | i
CCN1C(=O)C(=O)N(Cc2ccc(OC)c(F)c2)C1=O | -10% | 10% | 2% | i | ?
Cc1cc(=O)n2nc(N3CCC(C(=O)NCc4ccc(Cl)cc4)CC3)sc2n1 | -17% | 1% | -4% | i | i
COc1cccc(/C=N/Nc2ccnc(=O)[nH]2)c1O | ? | ? | -11% | ? | 4.6µM*
COc1ccc(Cc2c(-c3ccc(F)cc3)nc3c4ccccc4ccn23)c(C)c1 | . | . | . | i | i
CN(C)c1ccc(/C=C/C(=O)c2ccc(O)cc2)cc1 | 18µM* | ? | . | i | ?
CCc1ccc(C(=O)c2cn(Cc3ccccc3)c3cc(OC)c(OC)cc3c2=O)cc1 | . | . | . | i | i
CCC(=O)Nc1cc2nn(-c3ccc(OC)cc3)nc2cc1C | -1% | 2% | ? | i | i
c1csc(-c2cc(N3CCCCC3)c3ccccc3n2)c1 | 17% | 21µM* | -21% | i | i
Cc1ccc(/C=C/C(=O)NC2CCCCCCC2)o1 | 23µM* | ? | ? | i | i
Cc1nn(-c2ccccc2)c(Cl)c1CN(C(=O)CCl)c1cccc2ccccc12 | ? | ? | ? | ? | 18µM*
CC1SC(=S)N(c2ccc(N(C)C)cc2)C1=O (stereo unspecified) | 3% | 2% | 1% | i | i
COc1ccccc1C(O)c1ncc(-c2cccc3ccccc23)[nH]1 (stereo unspecified) | . | . | . | i | i
Cc1cc(C)c(NC(=O)Cn2c(=O)n(-c3cccc(C(F)(F)F)c3)c(=O)c3c(C)c(C)sc32)c(C)c1 | . | . | . | i | ?
SMILES | SW480 rerep | MCF10A rereplic | ELG1 repair inh | KB-V1 MDR tox | KB-3-1 tox
Cn1c(N)c(C(=O)COC(=O)Cc2ccc(Cl)cc2)c(=O)n(C)c1=O | -13% | -4% | -2% | i | i
CC(=O)N1CCc2cc(S(=O)(=O)CCC(=O)N3CCN(c4cccc(C)c4C)CC3)ccc21 | . | . | . | i | i
COc1ccc(NC(=O)CC2CCCCC2)cc1OC | 7.3µM* | 5.8µM* | ? | i | i
Nc1nc2ccccc2n1/N=C/c1ccc(Br)cc1 | -10% | 6% | ? | 9.2µM* | i
COc1ccc(Cc2nnc(N/N=C/c3ccc(O)cc3)[nH]c2=O)cc1OC | ? | 8.2µM* | 5.8µM* | ? | 0.58µM*
S=C(N/N=C/c1ccc(Cl)c(Cl)c1)Nc1ccccc1Cl | ? | 12% | ? | i | 21µM*
COc1ccc(CCNc2cc(C)nc3c(-c4ccccc4)c(C)nn23)cc1OC | -34% | 19% | 21µM* | 8.2µM* | i
CC(=O)[C@@]1(O)Cc2c(O)c3c(c(O)c2[C@H](O[C@H]2C[C@H](N)[C@H](O)[C@H](C)O2)C1)C(=O)c1ccccc1C3=O | . | . | . | ? | 0.18µM*
Cc1ccccc1NC(=O)c1ccccc1OCC(=O)Nc1ccc(Br)cc1 | . | . | . | i | i
COc1ccc(S(=O)(=O)N2CCOCC2)cc1C(=O)NC1CCCCCC1 | 0% | -1% | 9% | i | i
CCOC(=O)c1ccc(NC(=O)c2cn(-c3ccccc3)nc2-c2ccncc2)cc1 | ? | 14% | 18µM* | i | i
Cc1ccc(S(=O)(=O)c2cc3c(=O)n4cccc(C)c4nc3n(C3CCCCC3)c2=N)cc1 | -2% | 9% | 26% | i | i
O=C(N/N=C/c1ccc([N+](=O)[O-])s1)c1ccccc1 | -1% | 1% | ? | i | ?
O=C(N/C(=C/c1ccc(Br)cc1)c1nc2ccccc2[nH]1)c1ccco1 | 0% | -7% | 12% | i | i
COc1cc(-c2cc(NC=O)c3ncc(-c4ccccc4)n3c2)cc(OC)c1OC | . | . | . | ? | i
CCOC(=O)C1=NN(c2ccccc2)C2=NC(C)=C(C(=O)OC)C(c3ccc(C)cc3)N12 (stereo unspecified) | 0% | 2% | -5% | 15µM* | i
